Common to all, as to experiment: DAPPL (digital affinity profiling via proximity ligation, sequencing); 10 mM Tris-HCl pH 7.5, 50 mM NaCl, 1 mM DTT, 4% glycerol, room temperature, 30 min; GST-TFs on glutathione beads, 16-mer random dsDNA library, 0.1% formaldehyde crosslink after washing; high values mean tight binding
For experiment [1], the target named is T1, FEV (Homo sapiens, UniProt Q99581 1-238).
T1 sequence: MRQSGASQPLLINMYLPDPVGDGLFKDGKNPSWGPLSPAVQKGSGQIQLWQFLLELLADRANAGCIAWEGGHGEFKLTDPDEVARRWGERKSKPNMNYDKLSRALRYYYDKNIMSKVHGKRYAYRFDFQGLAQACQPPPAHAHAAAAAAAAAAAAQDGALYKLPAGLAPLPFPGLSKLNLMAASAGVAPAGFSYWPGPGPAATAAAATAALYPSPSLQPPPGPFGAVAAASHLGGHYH
The settings on record: protein: recombinant; tags: N-terminal GST; dsDNA, one strand shown. A digest of the protocol: (§1)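 Human transcription factors fused to GST were expressed in yeast, captured on glutathione beads, given DNA barcodes and pooled with a GST-only negative control. Pools were incubated with 200 nmole of a 16-mer random double-stranded DNA library in Tris/NaCl/DTT/glycerol buffer at room temperature for 30 min. They were then washed, crosslinked with 0.1% formaldehyde, proximity-ligated (BsaI/T4 ligase, 1 h, 37 °C), PCR-amplified and sequenced on an Illumina NextSeq500. Binding signal is each 6-mer's read frequency for a factor divided by its frequency for the GST control.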

The target in experiment [2] is ETV5 (Homo sapiens, UniProt P41161 1-510). Conditions: protein: recombinant; tags: N-terminal GST; dsDNA, one strand shown. A digest of the protocol:
as §1

Experiment [3] addresses HSF1 (Homo sapiens, UniProt Q00613 1-529). Conditions: protein: recombinant; tags: N-terminal GST; chain copies: 3; dsDNA, one strand shown. In a few lines:
as §1

For experiment [4], the target named is T2, SPIC (Homo sapiens, UniProt Q8N5J4 1-248).
T2 sequence: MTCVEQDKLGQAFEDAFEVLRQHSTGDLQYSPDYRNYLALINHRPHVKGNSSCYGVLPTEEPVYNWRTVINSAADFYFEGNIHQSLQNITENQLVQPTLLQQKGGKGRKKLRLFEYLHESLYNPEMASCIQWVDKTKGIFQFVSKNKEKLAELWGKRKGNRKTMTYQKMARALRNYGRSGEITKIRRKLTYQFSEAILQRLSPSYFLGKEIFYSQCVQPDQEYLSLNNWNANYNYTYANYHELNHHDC
The settings on record: protein: recombinant; tags: N-terminal GST; dsDNA, one strand shown. In a few lines:
as §1

For experiment [5], the target named is ELF4 (Homo sapiens, UniProt Q99607 1-663). The settings on record: protein: recombinant; tags: N-terminal GST; dsDNA, one strand shown. A digest of the protocol:
as §1

The target in experiment [6] is T3, ELK4 (Homo sapiens, UniProt P28324-2 1-405).
T3 sequence: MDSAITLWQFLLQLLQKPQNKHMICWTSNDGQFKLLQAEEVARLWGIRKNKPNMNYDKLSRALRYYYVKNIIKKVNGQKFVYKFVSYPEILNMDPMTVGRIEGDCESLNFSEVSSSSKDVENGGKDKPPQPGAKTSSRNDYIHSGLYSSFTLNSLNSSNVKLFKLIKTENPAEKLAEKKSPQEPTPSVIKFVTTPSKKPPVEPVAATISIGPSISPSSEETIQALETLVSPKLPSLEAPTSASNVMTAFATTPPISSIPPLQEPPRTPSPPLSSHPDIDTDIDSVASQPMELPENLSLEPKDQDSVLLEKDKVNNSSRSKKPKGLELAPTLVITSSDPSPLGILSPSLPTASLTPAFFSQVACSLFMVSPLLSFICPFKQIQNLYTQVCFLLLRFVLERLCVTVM
Conditions: protein: recombinant; tags: N-terminal GST; dsDNA, one strand shown. In a few lines: as §1

The target in experiment [7] is T4, ETV2 (Homo sapiens, UniProt O00321 1-342).
T4 sequence: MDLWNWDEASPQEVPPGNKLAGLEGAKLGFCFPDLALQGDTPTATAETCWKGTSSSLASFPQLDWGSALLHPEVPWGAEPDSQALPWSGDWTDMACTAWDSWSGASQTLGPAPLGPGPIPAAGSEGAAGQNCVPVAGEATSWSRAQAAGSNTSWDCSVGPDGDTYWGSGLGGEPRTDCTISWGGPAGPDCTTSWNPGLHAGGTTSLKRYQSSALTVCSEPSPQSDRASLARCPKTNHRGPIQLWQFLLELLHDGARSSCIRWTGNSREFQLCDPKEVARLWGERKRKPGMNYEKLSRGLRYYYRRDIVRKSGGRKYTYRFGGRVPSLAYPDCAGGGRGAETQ
Conditions: protein: recombinant; tags: N-terminal GST; dsDNA, one strand shown. In a few lines: as §1

Experiment [8] concerns the target T5, ELF3 (Homo sapiens, UniProt P78545 1-371).
T5 sequence: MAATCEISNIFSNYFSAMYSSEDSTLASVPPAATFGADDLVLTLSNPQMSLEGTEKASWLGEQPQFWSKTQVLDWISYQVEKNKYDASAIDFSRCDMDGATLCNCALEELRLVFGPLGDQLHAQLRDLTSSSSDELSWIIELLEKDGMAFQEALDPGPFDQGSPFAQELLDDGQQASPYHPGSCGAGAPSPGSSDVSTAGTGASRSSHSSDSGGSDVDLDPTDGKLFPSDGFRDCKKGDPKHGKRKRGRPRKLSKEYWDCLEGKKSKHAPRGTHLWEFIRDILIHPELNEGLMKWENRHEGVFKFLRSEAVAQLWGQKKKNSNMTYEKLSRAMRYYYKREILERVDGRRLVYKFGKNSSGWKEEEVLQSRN
Conditions: protein: recombinant; tags: N-terminal GST; dsDNA, one strand shown. A digest of the protocol: as §1

Experiment [9] concerns the target CRX (Homo sapiens, UniProt O43186 1-299). The settings on record: protein: recombinant; tags: N-terminal GST; dsDNA, one strand shown. In a few lines:
as §1

The target of experiment [10] is ETV1 (Homo sapiens, UniProt P50549 1-477). The settings on record: protein: recombinant; tags: N-terminal GST; dsDNA, one strand shown. A digest of the protocol: as §1
In experiment [11] the target is T6, ERF (Homo sapiens, UniProt P50548 1-548).
T6 sequence: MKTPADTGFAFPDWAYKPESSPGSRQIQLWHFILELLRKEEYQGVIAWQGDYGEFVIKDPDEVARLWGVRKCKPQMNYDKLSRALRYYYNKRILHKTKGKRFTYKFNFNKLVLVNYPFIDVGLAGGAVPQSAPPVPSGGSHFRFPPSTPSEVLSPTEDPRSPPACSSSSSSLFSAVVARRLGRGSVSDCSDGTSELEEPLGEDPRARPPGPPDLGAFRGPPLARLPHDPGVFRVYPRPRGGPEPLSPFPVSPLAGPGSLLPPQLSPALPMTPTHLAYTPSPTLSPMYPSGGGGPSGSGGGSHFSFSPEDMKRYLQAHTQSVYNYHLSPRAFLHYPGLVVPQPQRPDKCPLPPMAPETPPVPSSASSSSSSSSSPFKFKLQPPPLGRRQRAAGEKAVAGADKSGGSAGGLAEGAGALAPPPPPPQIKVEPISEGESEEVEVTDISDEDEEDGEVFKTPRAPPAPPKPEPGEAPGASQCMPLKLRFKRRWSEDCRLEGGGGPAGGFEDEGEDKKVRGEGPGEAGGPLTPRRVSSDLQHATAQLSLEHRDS
Conditions: protein: recombinant; tags: N-terminal GST; dsDNA, one strand shown. In a few lines:
as §1

Experiment [12] addresses T7, ETV3L (Homo sapiens, UniProt Q6ZN32 1-361).
T7 sequence: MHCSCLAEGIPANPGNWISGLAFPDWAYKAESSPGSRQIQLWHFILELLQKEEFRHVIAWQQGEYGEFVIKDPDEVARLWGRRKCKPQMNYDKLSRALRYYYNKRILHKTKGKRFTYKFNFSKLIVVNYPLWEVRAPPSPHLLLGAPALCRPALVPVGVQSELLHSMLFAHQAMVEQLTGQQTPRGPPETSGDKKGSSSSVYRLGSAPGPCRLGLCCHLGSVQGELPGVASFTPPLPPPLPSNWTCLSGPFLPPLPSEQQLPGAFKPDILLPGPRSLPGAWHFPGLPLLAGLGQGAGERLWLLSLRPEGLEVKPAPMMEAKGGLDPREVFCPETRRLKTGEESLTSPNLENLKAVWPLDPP
The settings on record: protein: recombinant; tags: N-terminal GST; dsDNA, one strand shown. A digest of the protocol:
as §1

Experiment [13] deals with T8, ETS2 (Homo sapiens, UniProt P15036 1-469).
T8 sequence: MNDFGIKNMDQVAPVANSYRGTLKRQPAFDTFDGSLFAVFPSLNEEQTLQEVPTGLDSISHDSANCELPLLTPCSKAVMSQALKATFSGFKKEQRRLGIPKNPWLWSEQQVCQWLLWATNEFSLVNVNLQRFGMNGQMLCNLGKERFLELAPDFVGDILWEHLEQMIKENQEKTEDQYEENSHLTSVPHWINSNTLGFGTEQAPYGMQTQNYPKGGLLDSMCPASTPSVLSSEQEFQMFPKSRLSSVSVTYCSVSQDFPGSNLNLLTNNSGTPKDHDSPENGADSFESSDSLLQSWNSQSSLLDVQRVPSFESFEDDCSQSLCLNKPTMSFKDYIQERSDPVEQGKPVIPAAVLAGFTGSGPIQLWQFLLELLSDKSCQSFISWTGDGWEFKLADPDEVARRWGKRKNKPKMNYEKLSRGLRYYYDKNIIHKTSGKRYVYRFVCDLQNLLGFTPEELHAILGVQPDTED
The settings on record: protein: recombinant; tags: N-terminal GST; dsDNA, one strand shown. A digest of the protocol:
as §1

For experiment [14], the target named is T9, SPDEF (Homo sapiens, UniProt O95238 1-335).
T9 sequence: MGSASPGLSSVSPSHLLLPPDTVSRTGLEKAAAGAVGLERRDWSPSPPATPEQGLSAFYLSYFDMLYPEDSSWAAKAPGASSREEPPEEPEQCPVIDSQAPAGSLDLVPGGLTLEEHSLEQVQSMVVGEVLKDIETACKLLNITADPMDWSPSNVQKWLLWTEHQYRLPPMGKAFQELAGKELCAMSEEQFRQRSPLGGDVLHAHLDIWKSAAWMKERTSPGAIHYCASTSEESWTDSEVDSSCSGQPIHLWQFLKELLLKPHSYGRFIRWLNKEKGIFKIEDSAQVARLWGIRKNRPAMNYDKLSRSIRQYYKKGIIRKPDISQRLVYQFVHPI
The settings on record: protein: recombinant; tags: N-terminal GST; dsDNA, one strand shown. A digest of the protocol:
as §1

The target of experiment [15] is T10, ETV7 (Homo sapiens, UniProt Q9Y603 1-341).
T10 sequence: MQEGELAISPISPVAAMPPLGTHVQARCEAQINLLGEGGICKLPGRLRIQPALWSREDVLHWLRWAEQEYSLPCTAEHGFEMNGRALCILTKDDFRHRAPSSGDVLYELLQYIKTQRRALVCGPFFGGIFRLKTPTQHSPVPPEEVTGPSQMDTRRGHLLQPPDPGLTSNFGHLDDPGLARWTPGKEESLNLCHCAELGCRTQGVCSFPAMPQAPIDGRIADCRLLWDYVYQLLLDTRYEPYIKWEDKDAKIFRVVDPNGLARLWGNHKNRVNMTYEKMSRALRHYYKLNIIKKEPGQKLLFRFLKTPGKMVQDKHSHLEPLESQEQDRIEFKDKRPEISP
The settings on record: protein: recombinant; tags: N-terminal GST; dsDNA, one strand shown. A digest of the protocol:
as §1

The target in experiment [16] is T11, ELF5 (Homo sapiens, UniProt Q9UKW6-2 1-255).
T11 sequence: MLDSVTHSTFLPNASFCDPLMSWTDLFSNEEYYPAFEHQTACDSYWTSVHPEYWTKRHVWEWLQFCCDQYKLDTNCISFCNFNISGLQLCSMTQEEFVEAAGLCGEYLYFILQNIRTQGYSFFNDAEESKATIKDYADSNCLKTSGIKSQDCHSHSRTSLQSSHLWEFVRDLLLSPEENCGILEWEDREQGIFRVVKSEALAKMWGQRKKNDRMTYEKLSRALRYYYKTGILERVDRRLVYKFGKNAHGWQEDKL
The settings on record: protein: recombinant; tags: N-terminal GST; dsDNA, one strand shown. A digest of the protocol:
as §1

In experiment [17] the target is T12, ETV3 (Homo sapiens, UniProt P41162-2 1-143).
T12 sequence: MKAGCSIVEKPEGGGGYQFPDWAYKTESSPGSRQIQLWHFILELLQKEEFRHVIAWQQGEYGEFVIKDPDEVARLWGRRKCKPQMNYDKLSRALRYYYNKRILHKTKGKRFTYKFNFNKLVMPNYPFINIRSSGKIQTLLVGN
The settings on record: protein: recombinant; tags: N-terminal GST; dsDNA, one strand shown. A digest of the protocol:
as §1

Experiment [18] addresses ETV6 (Homo sapiens, UniProt P41212 1-452). The settings on record: protein: recombinant; tags: N-terminal GST; dsDNA, one strand shown. A digest of the protocol: as §1

Sequence of ETV6 (P41212 whole entry): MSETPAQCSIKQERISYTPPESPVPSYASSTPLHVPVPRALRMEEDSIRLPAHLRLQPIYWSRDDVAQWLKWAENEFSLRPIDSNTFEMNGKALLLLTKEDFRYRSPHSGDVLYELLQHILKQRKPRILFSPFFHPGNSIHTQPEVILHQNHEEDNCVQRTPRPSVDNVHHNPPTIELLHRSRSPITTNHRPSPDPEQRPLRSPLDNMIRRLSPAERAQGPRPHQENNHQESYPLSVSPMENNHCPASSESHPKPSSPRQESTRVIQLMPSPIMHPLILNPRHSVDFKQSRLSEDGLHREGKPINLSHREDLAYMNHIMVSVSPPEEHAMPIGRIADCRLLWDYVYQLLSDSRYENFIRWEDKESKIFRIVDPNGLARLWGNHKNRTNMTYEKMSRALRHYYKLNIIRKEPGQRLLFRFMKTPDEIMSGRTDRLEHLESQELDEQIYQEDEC
Sequence of ELF4 (Q99607 whole entry): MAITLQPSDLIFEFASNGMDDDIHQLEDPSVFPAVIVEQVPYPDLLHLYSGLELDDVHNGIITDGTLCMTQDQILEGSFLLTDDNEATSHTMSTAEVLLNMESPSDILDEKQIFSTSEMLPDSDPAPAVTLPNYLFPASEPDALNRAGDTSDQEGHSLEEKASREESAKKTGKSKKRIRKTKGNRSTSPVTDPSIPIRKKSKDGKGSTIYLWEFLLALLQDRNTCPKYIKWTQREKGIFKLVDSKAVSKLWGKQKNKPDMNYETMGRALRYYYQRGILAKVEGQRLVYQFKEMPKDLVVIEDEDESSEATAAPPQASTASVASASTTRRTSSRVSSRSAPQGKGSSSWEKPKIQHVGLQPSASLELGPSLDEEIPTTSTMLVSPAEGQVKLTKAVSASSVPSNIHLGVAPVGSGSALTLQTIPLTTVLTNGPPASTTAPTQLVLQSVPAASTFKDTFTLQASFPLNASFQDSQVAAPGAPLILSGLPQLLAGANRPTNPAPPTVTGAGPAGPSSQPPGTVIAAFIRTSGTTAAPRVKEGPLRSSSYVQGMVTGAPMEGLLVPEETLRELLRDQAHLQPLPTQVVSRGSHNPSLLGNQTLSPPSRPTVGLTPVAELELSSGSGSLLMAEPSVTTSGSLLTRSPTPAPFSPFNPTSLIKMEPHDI
Sequence of HSF1 (Q00613 whole entry): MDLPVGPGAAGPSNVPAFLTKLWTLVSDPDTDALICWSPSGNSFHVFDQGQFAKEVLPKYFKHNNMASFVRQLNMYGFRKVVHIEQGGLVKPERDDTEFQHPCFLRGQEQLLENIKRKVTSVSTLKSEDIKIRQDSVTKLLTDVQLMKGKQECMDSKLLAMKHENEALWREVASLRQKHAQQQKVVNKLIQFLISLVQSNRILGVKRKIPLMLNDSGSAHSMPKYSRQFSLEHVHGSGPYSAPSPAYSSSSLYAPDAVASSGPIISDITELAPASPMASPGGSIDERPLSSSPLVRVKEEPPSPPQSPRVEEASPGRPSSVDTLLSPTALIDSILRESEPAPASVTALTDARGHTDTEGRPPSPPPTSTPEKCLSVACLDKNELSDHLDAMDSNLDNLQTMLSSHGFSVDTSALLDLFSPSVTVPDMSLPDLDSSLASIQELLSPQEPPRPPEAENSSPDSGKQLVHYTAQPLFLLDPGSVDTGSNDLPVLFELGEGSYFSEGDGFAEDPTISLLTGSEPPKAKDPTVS
Sequence of CRX (O43186 whole entry): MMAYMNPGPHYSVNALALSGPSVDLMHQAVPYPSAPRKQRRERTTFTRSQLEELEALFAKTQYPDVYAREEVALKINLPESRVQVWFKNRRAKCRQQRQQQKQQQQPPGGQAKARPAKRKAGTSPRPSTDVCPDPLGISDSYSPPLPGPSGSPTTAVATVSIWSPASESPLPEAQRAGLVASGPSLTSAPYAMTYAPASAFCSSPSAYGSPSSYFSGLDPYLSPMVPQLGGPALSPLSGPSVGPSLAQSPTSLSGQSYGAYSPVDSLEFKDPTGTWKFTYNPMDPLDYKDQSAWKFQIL
Sequence of ETV5 (P41161 whole entry): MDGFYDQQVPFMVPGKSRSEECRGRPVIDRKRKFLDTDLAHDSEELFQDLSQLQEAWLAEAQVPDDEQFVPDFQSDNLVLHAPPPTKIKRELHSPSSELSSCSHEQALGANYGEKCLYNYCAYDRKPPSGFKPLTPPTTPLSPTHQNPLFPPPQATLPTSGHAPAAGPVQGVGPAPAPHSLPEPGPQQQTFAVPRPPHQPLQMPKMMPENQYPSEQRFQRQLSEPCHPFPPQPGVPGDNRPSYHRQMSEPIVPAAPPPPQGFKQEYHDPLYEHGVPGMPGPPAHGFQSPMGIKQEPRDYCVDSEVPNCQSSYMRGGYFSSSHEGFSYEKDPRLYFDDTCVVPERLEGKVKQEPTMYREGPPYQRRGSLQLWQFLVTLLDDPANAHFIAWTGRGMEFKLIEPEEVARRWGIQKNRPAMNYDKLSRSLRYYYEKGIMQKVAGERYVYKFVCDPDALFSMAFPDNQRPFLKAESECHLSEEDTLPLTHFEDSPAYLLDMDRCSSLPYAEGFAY
Sequence of ETV1 (P50549 whole entry): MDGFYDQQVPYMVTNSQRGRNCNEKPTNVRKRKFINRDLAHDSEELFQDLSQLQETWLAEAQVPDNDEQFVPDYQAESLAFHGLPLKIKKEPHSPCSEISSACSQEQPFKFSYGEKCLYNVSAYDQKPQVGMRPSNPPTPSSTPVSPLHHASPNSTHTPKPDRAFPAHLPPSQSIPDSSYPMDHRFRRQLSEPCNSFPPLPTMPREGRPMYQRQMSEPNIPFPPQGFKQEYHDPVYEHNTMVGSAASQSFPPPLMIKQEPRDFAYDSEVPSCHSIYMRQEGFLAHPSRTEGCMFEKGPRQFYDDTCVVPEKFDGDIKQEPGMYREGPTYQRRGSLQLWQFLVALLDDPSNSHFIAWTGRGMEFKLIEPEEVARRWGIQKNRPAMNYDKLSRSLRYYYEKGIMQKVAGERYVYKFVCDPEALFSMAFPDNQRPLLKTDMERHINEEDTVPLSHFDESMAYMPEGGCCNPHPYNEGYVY

Turning to CTTCTC, the binding signal is 1.35 fold enrichment (6-mer frequency, TF over GST control) in experiment [1]; 1.27 fold enrichment (6-mer frequency, TF over GST control) in experiment [2]; 2.19 fold enrichment (6-mer frequency, TF over GST control) in experiment [3]; 1.55 fold enrichment (6-mer frequency, TF over GST control) in experiment [4]; 1.39 fold enrichment (6-mer frequency, TF over GST control) in experiment [5]; 1.42 fold enrichment (6-mer frequency, TF over GST control) in experiment [6]. Further, the binding signal was 1.39 fold enrichment (6-mer frequency, TF over GST control) in experiment [7]; 1.47 fold enrichment (6-mer frequency, TF over GST control) in experiment [8]; 1.56 fold enrichment (6-mer frequency, TF over GST control) in experiment [9]; 1.39 fold enrichment (6-mer frequency, TF over GST control) in [10]; 1.33 fold enrichment (6-mer frequency, TF over GST control) in [11]; 1.39 fold enrichment (6-mer frequency, TF over GST control) in experiment [12]. Further, the binding signal was 1.32 fold enrichment (6-mer frequency, TF over GST control) in experiment [13]; 1.33 fold enrichment (6-mer frequency, TF over GST control) in experiment [14]; 1.32 fold enrichment (6-mer frequency, TF over GST control) in experiment [15]; 1.52 fold enrichment (6-mer frequency, TF over GST control) in [16]; 1.31 fold enrichment (6-mer frequency, TF over GST control) in [17]; 1.37 fold enrichment (6-mer frequency, TF over GST control) in [18].

Values taken from paper PMC7862700, “An all-to-all approach to the identification of sequence-specific readers for epigenetic DNA modifications on cytosine”.
